# Tests used:
# Assay in all cases: PBM binding z-score (relative to random genomic background probes); higher = stronger binding; sequences stand for … in GC…GCGATTGACAGCGTAGAATGAAGG
# [1] = system: PPARg:RXRa DBDmut IVT, anti-RXR (DBD mutation: RXRa K156A/R161A, NR concentration 270 nM, RXRa partner concentration 90 nM)
# Method in brief: (§1)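 Ligand-free nuclear receptor dimers were applied to custom Agilent 4×180K protein-binding microarrays whose double-stranded probes carried direct-repeat seeds, single-nucleotide variants, half-site ablations and random human genomic background sequences in 34-nt variable regions. Incubation lasted 1 h. Binding z-scores were computed against the random background probes from regression-normalized fluorescence.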
# [2] = system: PPARg:RXRa IVT, anti-PPARg (NR concentration 270 nM, RXRa partner concentration 90 nM)
# Method in brief: as §1
# [3] = system: PPARg DBDmut:RXRa IVT, anti-PPARg (DBD mutation: PPARg1 K132A/R137A, NR concentration 270 nM, RXRa partner concentration 90 nM)
# Method in brief: as §1
# [4] = system: PPARg DBDmut IVT, anti-PPARg (DBD mutation: PPARg1 K132A/R137A, NR concentration 270 nM)
# Method in brief: as §1
# [5] = system: PPARg homodimer (NR concentration 180 nM)
# Method in brief: as §1
# [6] = system: PXR:RXRa (NR concentration 270 nM, RXRa partner concentration 90 nM)
# Method in brief: as §1
# [7] = system: PXR homodimer (NR concentration 270 nM)
# Method in brief: as §1
# [8] = system: RARa:RXR (NR concentration 270 nM, RXRa partner concentration 90 nM)
# Method in brief: as §1
# [9] = system: RARa homodimer (NR concentration 270 nM)
# Method in brief: as §1
# [10] = system: RARb:RXRa (NR concentration 270 nM, RXRa partner concentration 90 nM)
# Method in brief: as §1
# [11] = system: RARb homodimer (NR concentration 270 nM)
# Method in brief: as §1
# [12] = system: RARg:RXRa (NR concentration 270 nM, RXRa partner concentration 90 nM)
# Method in brief: as §1
# [13] = system: RARg homodimer (NR concentration 270 nM)
# Method in brief: as §1
# [14] = system: RXRa DBDmut IVT, anti-RXR (DBD mutation: RXRa K156A/R161A, NR concentration 90 nM)
# Method in brief: as §1
# [15] = system: RXRa homodimer (NR concentration 180 nM)
# Method in brief: as §1
# [16] = system: THRa:RXRa (NR concentration 90 nM, RXRa partner concentration 90 nM)
# Method in brief: as §1
# [17] = system: THRa homodimer (NR concentration 90 nM)
# Method in brief: as §1
# [18] = system: VDR homodimer (NR concentration 270 nM)
# Method in brief: as §1
Sequence,PBM binding z-score [1],PBM binding z-score [2],PBM binding z-score [3],PBM binding z-score [4],PBM binding z-score [5],PBM binding z-score [6],PBM binding z-score [7],PBM binding z-score [8],PBM binding z-score [9],PBM binding z-score [10],PBM binding z-score [11],PBM binding z-score [12],PBM binding z-score [13],PBM binding z-score [14],PBM binding z-score [15],PBM binding z-score [16],PBM binding z-score [17],PBM binding z-score [18]
TCGAGTAGGTTAGCGGCATTCAGAATGGCGTCGA,1.81,0.944,-1.28,-0.893,-1.05,-0.724,-0.924,-0.504,-1.29,0.21,-0.725,-0.482,-0.458,-0.267,0.000996,-0.647,-0.985,-0.691
CGTCCAAGGTCAATGCTTGGTCAGTGAAAGCATT,2.65,3.19,-0.682,-0.881,3.32,3.86,0.527,4.45,0.0669,5.03,4.25,6.01,6.27,3.51,4.89,3.82,2.24,2.49
CCGAGTAGGTTATGGGGTATTCAGGCAACGGTGA,3.61,3.4,-0.421,-0.159,1.48,0.386,0.458,0.453,1.06,0.8,0.841,0.46,0.562,0.0146,0.873,0.963,1.05,0.274
CAAACTAGCTCACCGGAAGGTCAAAGTCCGCATG,0.993,1.36,-0.25,0.542,2.25,3.37,1.23,3.64,0.685,3.17,3.98,3.23,2.5,0.916,3.25,2.67,1.55,2.17
CGAACTAGGTCATCCCGGACAGTGAATACATTGA,7.94,8.33,3.25,4.44,4.1,1.56,0.96,2.24,1.88,3.69,2.84,3.68,4.66,2.33,2.6,2.86,1.4,1.91
TTACCAATGTGAAGGTCGTTGATCCCTCTGTAGA,0.314,0.221,-0.143,0.211,0.84,1.37,0.539,1.45,0.451,0.862,1.25,0.262,0.216,0.586,1.05,0.82,0.201,1.04
ATCGAAAGGTCGAAGGTGAGGATACCCACCCGAA,0.202,2.45,0.792,0.619,1.6,3.14,0.0224,4.45,0.541,3.66,2.56,4.41,3.84,0.413,5.16,3.1,1.1,0.293

# Source: the supplement of paper PMC6555819
